# In PubChem BioAssay:
# Active and inactive are the calls of the source.
# Legend:
# [1] = small molecules captured by biotinylated probe aFSTL3 – biochemical, small-molecule microarray, fluorescence 635/667, stem cell growth factor project, primary screen (AID 1064); settings: higher = more signal;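 further: measures binding of the biotinylated anti-FSTL3 antibody to printed compounds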
# [2] = binders from COS7 lysate, DM2A8 probe, primary screen, torsin A project, cell lysate, small-molecule microarray, fluorescence 635/667 (AID 1065); settings: higher = more signal, COS7 lysate expressing mutant human TOR1A
# [3] = small molecules captured by biotinylated probe aFGF2 – biochemical, small-molecule microarray, fluorescence 635/667, stem cell growth factor project, primary screen (AID 1067); settings: higher = more signal;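 further: measures binding of biotinylated aFGF2 protein to printed compounds on slides; z-score merges feature fluorescence and signal-to-noise across triplicate slides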
# [4] = small molecules captured by biotinylated probe aFGF10 – biochemical, small-molecule microarray, fluorescence 635/667, stem cell growth factor project, primary screen (AID 1071); settings: higher = more signal;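 further: score merges 667 nm spot intensity and signal to noise from triplicate slides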
# [5] = biological target: Neurogenic locus notch homolog protein 2 (Homo sapiens) (UniProt Q04721); experiment: small molecules binding Notch2 protein – biochemical, small-molecule microarray, 635 nm fluorescence, stem cell growth factors, primary screen (AID 1073); settings: higher = more signal
# [6] = biological target: Pro-neuregulin-1, membrane-bound isoform (Homo sapiens) (UniProt Q02297); experiment: small molecules binding neuregulin-1 protein – biochemical, small-molecule microarray, fluorescence 635/667, psychiatric disease protein project, primary screen (AID 1075); settings: NRG1 binding, 635 nm fluorescence, higher = more signal;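 further: score combines 667 nm spot fluorescence with signal to noise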
# [7] = system: Neuregulin-1 EGF-like domain; experiment: small molecules binding NRG1 EGF domain – biochemical, small-molecule microarray, 635 nm fluorescence, primary screen (AID 1081); settings: higher = more signal;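 further: binding of the protein to compounds printed on small-molecule microarray slides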
# [8] = FRG1 expression reporter modulators in myotubes – cell-based, C2C12 myotubes, firefly/Renilla luciferase, luminescence, FRG1 inhibition for FSHD, primary screen (AID 1084); settings: FRG1 promoter luciferase, higher = more signal, called active from +8 up or from −8 down
# [9] = small molecules captured by biotinylated probe aFST – biochemical, small-molecule microarray, fluorescence 635/667, stem cell growth factor project, primary screen (AID 1086); settings: higher = more signal;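 further: score merges 667 nm fluorescence with signal-to-noise of each printed compound spot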
# [10] = binders of probe aHhip on microarray, primary screen, stem cell growth factor project, biochemical, small-molecule microarray, fluorescence 635/667 (AID 1087); settings: higher = more signal;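 further: score merges spot fluorescence at 667nm with spot signal to noise ratio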
# [11] = system: PRMT1 (protein arginine N-methyltransferase 1); experiment: small molecules binding arginine methyltransferase PRMT1 – biochemical, small-molecule microarray, 635 nm fluorescence, primary screen (AID 1088); settings: higher = more signal;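 further: binding of Prmt1 protein to compounds spotted on small-molecule microarray slides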
# [12] = growth effects on S. cerevisiae YJM789 – YJM789 clinical isolate, OD600, 24 h, basal, primary screen (AID 1089); settings: higher = more signal, called active from +8 up or from −8 down;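 further: growth of clinical yeast isolate S. cerevisiae YJM 789 seeded 1000 cells per well; test concentration not given here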
# [13] = S. pombe growth modifiers, basal conditions – strain 972, OD600, 24 h, no modulator, primary screen (AID 1090);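 further: basal condition with compound alone and no growth modifier present; test concentration not given here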; settings: S. pombe 972 growth, higher = more signal, called active from +8 up or from −8 down
# [14] = budding yeast growth modifiers under rapamycin – strain BY4716, OD600, 96 h, primary screen (AID 1091); further: test concentration not given here; settings: S. cerevisiae BY4716 + rapamycin, higher = more signal, called active from +8 up or from −8 down
# [15] = biological target: Torsin-1A-interacting protein 2 (Homo sapiens) (UniProt Q8NFQ8); experiment: small molecules binding lysate-expressed LULL1 – cell lysate, human LULL1 lysate, 635/667 nm fluorescence, primary screen (AID 1092); settings: small-molecule microarray, hLULL1 lysate binding, 635 nm fluorescence; higher = more signal;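 further: probe is lysate of COS7 cells overexpressing human LULL1; score merges per-feature 667 nm fluorescence with signal-to-noise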
# [16] = optical density change of DRC41 E. coli – strain DRC41, OD650, 24 h, E. coli filamentation project, primary screen (AID 1093);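 further: MC1000 strain lacking acrAB efflux and sulA so SOS filamentation is blocked; test concentration not given here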; settings: E. coli DRC41 growth, higher = more signal, called active from +8 up or from −8 down
# [17] = probe aLefty2 binding to arrayed compounds – biochemical, biotinylated probe, 635/667 nm fluorescence, primary screen (AID 1094); settings: small-molecule microarray, higher = more signal;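 further: score merges spot fluorescence near 667 nm with spot signal-to-noise ratio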
# [18] = system: Noggin (protein binding on small-molecule microarray); experiment: small molecules binding Noggin protein – biochemical, 635/667 nm fluorescence, primary screen (AID 1095); settings: 635 nm fluorescence, higher = more signal;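 further: score merges 667 nm feature fluorescence with signal to noise over triplicate slides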
# [19] = biological target: Neurogenic locus notch homolog protein 3 (Homo sapiens) (UniProt Q9UM47); experiment: small molecules binding NOTCH3 protein – biochemical, 635/667 nm fluorescence, primary screen (AID 1096); settings: small-molecule microarray, 635 nm fluorescence, higher = more signal
# [20] = probe aEGFR binding to arrayed compounds – biochemical, biotinylated probe, 635/667 nm fluorescence, primary screen (AID 1097); settings: small-molecule microarray, higher = more signal;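 further: probe is a biotinylated anti-EGFR antibody binding compounds printed on slides; score combines fluorescence near 667 nm and signal to noise of each spot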
# Sequence of Neurogenic locus notch homolog protein 3 (Homo sapiens) (Q9UM47 whole entry, looked up): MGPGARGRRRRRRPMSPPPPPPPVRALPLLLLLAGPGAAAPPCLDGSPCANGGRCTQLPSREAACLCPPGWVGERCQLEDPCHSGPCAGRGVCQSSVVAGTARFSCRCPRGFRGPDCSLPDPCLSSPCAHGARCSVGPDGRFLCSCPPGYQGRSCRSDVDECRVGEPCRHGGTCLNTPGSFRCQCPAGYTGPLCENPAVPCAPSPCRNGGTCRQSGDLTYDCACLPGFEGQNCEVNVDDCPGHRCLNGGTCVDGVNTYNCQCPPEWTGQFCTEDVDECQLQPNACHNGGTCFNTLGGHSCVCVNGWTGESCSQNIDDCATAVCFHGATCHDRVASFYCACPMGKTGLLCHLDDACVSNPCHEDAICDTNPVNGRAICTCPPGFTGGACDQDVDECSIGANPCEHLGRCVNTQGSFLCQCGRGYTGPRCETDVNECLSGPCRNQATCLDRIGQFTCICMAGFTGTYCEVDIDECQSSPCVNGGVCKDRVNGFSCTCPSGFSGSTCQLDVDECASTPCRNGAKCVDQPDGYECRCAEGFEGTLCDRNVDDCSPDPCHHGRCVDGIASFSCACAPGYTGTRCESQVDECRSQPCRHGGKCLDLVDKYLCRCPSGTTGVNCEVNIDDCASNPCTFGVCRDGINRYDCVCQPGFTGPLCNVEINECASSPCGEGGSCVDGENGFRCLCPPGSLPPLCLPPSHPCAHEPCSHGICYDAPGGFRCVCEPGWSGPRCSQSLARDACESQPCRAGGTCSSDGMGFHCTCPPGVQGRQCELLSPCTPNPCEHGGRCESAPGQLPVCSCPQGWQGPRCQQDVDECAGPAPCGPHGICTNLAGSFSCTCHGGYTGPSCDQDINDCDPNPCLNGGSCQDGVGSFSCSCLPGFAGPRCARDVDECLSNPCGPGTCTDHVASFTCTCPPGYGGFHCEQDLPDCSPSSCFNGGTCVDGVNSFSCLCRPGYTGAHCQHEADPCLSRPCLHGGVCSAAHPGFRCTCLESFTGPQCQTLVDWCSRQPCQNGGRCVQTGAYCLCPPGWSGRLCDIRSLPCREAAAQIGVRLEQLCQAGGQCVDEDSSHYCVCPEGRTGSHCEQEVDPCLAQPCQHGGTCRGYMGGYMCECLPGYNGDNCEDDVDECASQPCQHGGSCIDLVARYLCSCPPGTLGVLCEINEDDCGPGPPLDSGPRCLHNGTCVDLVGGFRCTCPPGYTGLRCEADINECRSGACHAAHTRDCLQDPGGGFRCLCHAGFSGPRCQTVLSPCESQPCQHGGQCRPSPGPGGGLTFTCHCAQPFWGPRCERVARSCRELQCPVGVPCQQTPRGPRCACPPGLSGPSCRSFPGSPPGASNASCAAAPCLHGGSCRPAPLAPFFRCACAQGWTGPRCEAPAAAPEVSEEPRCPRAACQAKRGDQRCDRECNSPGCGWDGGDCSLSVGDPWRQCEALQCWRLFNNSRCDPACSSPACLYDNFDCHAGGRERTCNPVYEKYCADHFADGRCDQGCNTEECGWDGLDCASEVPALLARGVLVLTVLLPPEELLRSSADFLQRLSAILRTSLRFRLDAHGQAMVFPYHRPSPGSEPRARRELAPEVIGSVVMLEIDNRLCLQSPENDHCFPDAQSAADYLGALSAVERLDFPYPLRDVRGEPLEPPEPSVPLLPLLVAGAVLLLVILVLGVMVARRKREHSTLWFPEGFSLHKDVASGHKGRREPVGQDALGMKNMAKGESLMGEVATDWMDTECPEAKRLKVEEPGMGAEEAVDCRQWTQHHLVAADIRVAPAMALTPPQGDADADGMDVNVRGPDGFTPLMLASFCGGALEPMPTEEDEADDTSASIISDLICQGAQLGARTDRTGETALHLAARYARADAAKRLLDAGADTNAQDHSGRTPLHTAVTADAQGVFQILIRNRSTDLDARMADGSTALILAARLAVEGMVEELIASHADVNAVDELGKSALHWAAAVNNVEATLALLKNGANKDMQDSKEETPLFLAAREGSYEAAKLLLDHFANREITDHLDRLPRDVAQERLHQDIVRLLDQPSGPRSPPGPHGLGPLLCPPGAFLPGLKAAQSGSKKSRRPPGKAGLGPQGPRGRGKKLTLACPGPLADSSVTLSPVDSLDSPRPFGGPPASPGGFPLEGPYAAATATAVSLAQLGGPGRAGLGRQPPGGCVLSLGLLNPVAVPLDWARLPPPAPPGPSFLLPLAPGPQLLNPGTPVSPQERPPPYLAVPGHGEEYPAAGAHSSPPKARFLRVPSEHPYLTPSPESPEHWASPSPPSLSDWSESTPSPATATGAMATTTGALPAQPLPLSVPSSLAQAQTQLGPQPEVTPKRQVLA
# Sequence of Torsin-1A-interacting protein 2 (Homo sapiens) (Q8NFQ8 whole entry, looked up): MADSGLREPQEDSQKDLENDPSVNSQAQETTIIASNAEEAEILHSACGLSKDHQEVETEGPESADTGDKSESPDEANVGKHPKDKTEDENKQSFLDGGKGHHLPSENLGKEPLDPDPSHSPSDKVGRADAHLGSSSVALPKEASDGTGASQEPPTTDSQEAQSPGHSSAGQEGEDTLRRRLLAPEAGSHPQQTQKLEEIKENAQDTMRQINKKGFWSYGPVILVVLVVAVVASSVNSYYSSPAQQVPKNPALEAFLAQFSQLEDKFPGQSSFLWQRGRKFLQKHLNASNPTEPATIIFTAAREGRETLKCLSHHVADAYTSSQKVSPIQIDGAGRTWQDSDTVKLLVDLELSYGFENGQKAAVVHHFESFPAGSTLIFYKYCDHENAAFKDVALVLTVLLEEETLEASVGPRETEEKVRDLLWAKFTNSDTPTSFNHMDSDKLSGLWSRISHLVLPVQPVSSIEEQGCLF
# Sequence of Pro-neuregulin-1, membrane-bound isoform (Homo sapiens) (Q02297 whole entry, looked up, the tested form may be a part, canonical isoform): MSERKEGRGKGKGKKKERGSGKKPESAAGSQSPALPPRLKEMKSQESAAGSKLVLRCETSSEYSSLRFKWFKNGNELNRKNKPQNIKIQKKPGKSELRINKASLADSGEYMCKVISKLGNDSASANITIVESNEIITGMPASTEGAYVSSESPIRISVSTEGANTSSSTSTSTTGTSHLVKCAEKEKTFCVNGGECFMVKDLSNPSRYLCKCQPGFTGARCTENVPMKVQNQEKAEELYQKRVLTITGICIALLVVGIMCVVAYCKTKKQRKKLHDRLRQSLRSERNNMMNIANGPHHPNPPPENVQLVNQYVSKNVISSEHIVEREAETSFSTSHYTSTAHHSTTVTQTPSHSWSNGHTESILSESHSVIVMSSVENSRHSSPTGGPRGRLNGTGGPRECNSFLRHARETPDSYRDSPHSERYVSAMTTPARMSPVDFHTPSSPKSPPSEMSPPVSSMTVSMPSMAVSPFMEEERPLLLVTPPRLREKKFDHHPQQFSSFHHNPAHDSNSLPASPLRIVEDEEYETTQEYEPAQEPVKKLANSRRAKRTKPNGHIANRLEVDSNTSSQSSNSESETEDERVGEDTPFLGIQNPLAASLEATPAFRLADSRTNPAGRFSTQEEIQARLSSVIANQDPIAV
SMILES,composite z-score [1],composite z-score [2],composite z-score [3],composite z-score [4],composite z-score [5],composite z-score [6],composite z-score [7],z-score [8],composite z-score [9],composite z-score [10],composite z-score [11],z-score [12],z-score [13],z-score [14],composite z-score [15],z-score [16],composite z-score [17],composite z-score [18],composite z-score [19],composite z-score [20]
COC(=O)[C@@]1(Cc2ccccc2)[C@H]2c3cc(C(=O)N(C)C)n(CCSC(=N)N)c3C[C@H]2CN1C(=O)c1ccccc1,-0.0908,-0.512,0.243,-0.248,-0.175,1.28,1.04,0.453 (inactive),0.319,0.0401,0.265,0.485 (inactive),1.12 (inactive),0.102 (inactive),2.05,-0.0906 (inactive),0.169,-0.699,-0.0995,-0.112
C=CC[C@]1(C(=O)NCC(O)CO)COC(c2ccc(OCCCO)cc2)=N1 (stereo not given in full),1.3,1.29,0.0163,-0.0216,-0.888,0.0498,0.99,1.14 (inactive),0.0371,-0.141,-0.726,0.26 (inactive),0.691 (inactive),0.959 (inactive),2.15,-0.363 (inactive),0.479,-0.415,-1.35,0.0444
CC(C)=C1C(=O)C(c2ccccc2)=C2CN3C(=O)N(CCc4ccccc4)C(=O)[C@]3(C)[C@H]21,0.532,-0.0272,0.15,0.265,1.26,1.81,1.07,0.863 (inactive),0.64,-0.0346,-0.638,-0.37 (inactive),-0.262 (inactive),1.48 (inactive),1.19,-1.27 (inactive),0.211,-0.335,0.451,-0.0251
COCCCN1C(=O)[C@@]2(c3ccc([N+](=O)[O-])cc3)CC(=O)N(CC34CC5CC(CC(C5)C3)C4)[C@@H]2c2ccc(CO)cc21,-0.145,-0.104,-0.0952,0.0256,-0.345,0.0024,1.05,-0.748 (inactive),-0.19,0.312,1.27,0.222 (inactive),0.432 (inactive),-1.33 (inactive),2.07,-0.0011 (inactive),-0.159,0.432,-0.182,-0.115
COC(=O)[C@@]1(Cc2ccc(F)cc2)[C@H]2c3cc(C(=O)N(C)C)n(CCc4ccc(O)c(O)c4)c3C[C@H]2CN1C(=O)c1ccccc1,-0.0383,-0.134,0.187,0.876,1.68,0.562,1,0.115 (inactive),0.662,-0.374,-0.0562,0.278 (inactive),0.955 (inactive),0.987 (inactive),2.56,-0.365 (inactive),0.534,-0.601,0.498,0.253
